Consider 14 compounds from ChEMBL document CHEMBL1157539, “Thousands of chemical starting points for antimalarial lead identification” (Nature, 2010).

Each structure is given as a SMILES string.

This test concerns HepG2. The experiment in a line: GSK_TCMDC: Percent inhibition of human HepG2 cell line. Test compounds present at 10uM. It counts as functional.
Broadly, the Inhibition is the drop in the measured response relative to a control, in per cent. Take `CN1CCC(C(=O)Nc2cccc(-c3ccc(-c4nc5ccccc5[nH]4)cc3)c2)CC1`: the Inhibition is given as 7%.

`CCN(CC)CCNc1ccnc2[nH]c3ccc(C)cc3c12` came in with an Inhibition of 9%. Take `Cl.O=C(N[C@@H](Cc1ccccc1)[C@H](O)CNC1CCCc2ccccc21)c1cc(C2CCCC2)cc(N2CCCC2=O)c1` (some centres undefined): the Inhibition amounted to 31%. `CCc1ccc2nc(-c3ccc(F)cc3)nc(SCC(=O)Nc3sc(C)c(C)c3C#N)c2c1` returned an Inhibition of 0%.

Take `Cc1cccc2nc(-c3ccc(-c4ccc(CN5CCC(CO)CC5)cc4)s3)[nH]c12.O=C(O)C(F)(F)F`: the Inhibition was determined as 15%. `Cc1cc(C(F)(F)F)n2nc(C3CCN(Cc4cc(C)c(O)c(C)c4)C3)cc2n1.O=C(O)CC(O)(CC(=O)O)C(=O)O` (centres undefined): the Inhibition stood at 34%. In the case of `CCC(=O)c1c(C)n(-c2ncnc3c2nc(C)n3-c2ccc(C)cc2C)c2ccccc12`, the Inhibition was determined as 0%.

On to `CC(C)(C)c1ccc(S(=O)(=O)Nc2cc(Cl)ccc2Cn2ccc(N3CCNCC3)nc2=O)cc1.O=C(O)C(F)(F)F`, for which the Inhibition is given as 0%. As for `CCc1c(C)nc2nc(Cc3cccc(F)c3)nn2c1N1CCN(c2ccccn2)CC1`, the Inhibition is on record as 0%. The value for `Cl.N#Cc1ccc2c(c1)CCN(CCC1CCC(Nc3ncnc4ccccc34)CC1)C2` (centres undefined) was 65%; that for `COc1ccc(CNC2Cc3ccccc3C2)cc1-c1ccc(S(=O)(=O)NCCN2CCCC2)c(F)c1.O=C(O)C(F)(F)F` was 44%. With `COc1ccc(C=NN=c2cc(C)[nH]c3ccc(C)cc23)c2ccccc12.Cl`, the Inhibition came to 28%. `Cc1cccc2nc(-c3ccc(-c4ccc(NC(=O)Nc5cccc(C#N)c5)cc4)cc3)[nH]c12` returned an Inhibition of 28%.

On to `COc1ccc2nccc([C@@H](O)CN3CCC(NC(=O)c4cc5c(Cl)cc(Cl)cc5[nH]4)CC3)c2c1`, for which the Inhibition is recorded as 22%.
